In PubChem BioAssay AID1159580 (chemical genetic matrix, 2015):
Where “and” joins values, the source holds several entries; their conditions need not be identical. Equal entries are not always repeated. The whole screen tested about 5,500 compounds, of which about 2,000 (36%) were called active. Roughly 18% stayed inconclusive and do not appear here. Cut-off read from the data, not from the text of the source: active = normalized growth mostly below about 0.91 (no sharp cut-off); inconclusive = no clear call, values can overlap the other calls; inactive = mostly above about 0.92. The list shows a part of the results.

Assay: chemical genetic growth profiling, strain panel (AID 1159580);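 note: tested at 20 µM; growth read once vehicle control cultures reached saturation at 30 °C; 1 = growth at the plate median or of vehicle wells; lower values mean less growth of the strain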
Conditions: S. cerevisiae deletion strains, growth OD

Measured: normalized growth

OC(c1cc(C(F)(F)F)nc2c(C(F)(F)F)cccc12)C1CCCCN1 (stereo not drawn)
inactive: locus YAL021C, strain ccr4, stronger effect = lower value 0.995 | locus YAL026C, strain drs2, stronger effect = lower value 0.972 | locus YAL030W, strain snc1, stronger effect = lower value 1.02 | locus YBL061C, strain skt5, stronger effect = lower value 1.01 | locus YBR009C, strain hhf1, stronger effect = lower value 1.01 | locus YBR021W, strain FUR4, stronger effect = lower value 0.965 | locus YBR023C, strain chs3, stronger effect = lower value 1 | locus YBR171W, strain sec66, stronger effect = lower value 1.02 | locus YBR229C, strain ROT2, stronger effect = lower value 0.988 | locus YBR231C, strain swc5, stronger effect = lower value 1.01 | locus YBR279W, strain paf1, stronger effect = lower value 1.02 | locus YCL011C, strain gbp2, stronger effect = lower value 1.01 | locus YCL016C, strain dcc1, stronger effect = lower value 1 | locus YCL029C, strain bik1, stronger effect = lower value 0.999 | locus YCL069W, strain vba3, stronger effect = lower value 0.999 | locus YCR088W, strain abp1, stronger effect = lower value 1.01 | locus YDL005C, strain med2, stronger effect = lower value 1.01 | locus YDL035C, strain GPR1, stronger effect = lower value 0.968 | locus YDL040C, strain nat1, stronger effect = lower value 1.02 | locus YDL074C, strain BRE1, stronger effect = lower value 0.945 | locus YDL101C, strain DUN1, stronger effect = lower value 0.993 | locus YDL134C, strain PPH21, stronger effect = lower value 0.966 | locus YDL185W, strain tfp1, stronger effect = lower value 0.979 | locus YDL192W, strain arf1, stronger effect = lower value 0.997 | locus YDR001C, strain nth1, stronger effect = lower value 1.01 | locus YDR069C, strain doa4, stronger effect = lower value 1.01 | locus YDR101C, strain arx1, stronger effect = lower value 0.993 | locus YDR137W, strain rgp1, stronger effect = lower value 1.12 | locus YDR150W, strain NUM1, stronger effect = lower value 0.995 | locus YDR159W, strain sac3, stronger effect = lower value 0.999 | locus YDR162C, strain NBP2, stronger effect = lower value 0.969 | locus YDR195W, strain ref2 1.02 | locus YDR297W, strain sur2, stronger effect = lower value 1.01 | locus YDR318W, strain mcm21, stronger effect = lower value 0.988 | locus YDR334W, strain swr1, stronger effect = lower value 1.01 | locus YDR335W, strain msn5, stronger effect = lower value 1.01 | locus YDR388W, stronger effect = lower value 0.995 | locus YDR392W, strain spt3, stronger effect = lower value 0.997 | locus YDR502C, strain sam2, stronger effect = lower value 0.987 | locus YEL003W, strain gim4, stronger effect = lower value 1.02 | locus YEL037C, strain rad23, stronger effect = lower value 1.02 | locus YEL061C, strain CIN8 (second series), stronger effect = lower value 1 | locus YEL061C, strain CIN8, stronger effect = lower value 0.994 | locus YER015W, strain faa2, stronger effect = lower value 1.01 | locus YER016W, strain bim1, stronger effect = lower value 1.01 | locus YER110C, stronger effect = lower value 0.996 | locus YER111C, strain swi4, stronger effect = lower value 1.01 | locus YER155C, strain BEM2 (second series), stronger effect = lower value 1.02 | locus YER155C, strain BEM2, stronger effect = lower value 0.997 | locus YER167W, strain BCK2, stronger effect = lower value 0.971 | locus YFR010W, strain ubp6, stronger effect = lower value 1 | locus YGL078C, strain dbp3, stronger effect = lower value 0.985 | locus YGL086W, strain mad1, stronger effect = lower value 0.988 | locus YGL167C, strain pmr1, stronger effect = lower value 1.02 | locus YGL173C, strain kem1, stronger effect = lower value 1.02 | locus YGL227W, strain vid30, stronger effect = lower value 1 | locus YGL240W, strain doc1, stronger effect = lower value 1.03 | locus YGL248W, strain PDE1, stronger effect = lower value 0.997 | locus YGL253W, strain hxk2, stronger effect = lower value 1 | locus YGR078C, strain PAC10, stronger effect = lower value 0.98 | locus YGR135W, strain pre9, stronger effect = lower value 0.973 | locus YGR229C, strain SMI1, stronger effect = lower value 0.95 | locus YGR252W, strain gcn5, stronger effect = lower value 0.922 | locus YHR013C, strain ard1, stronger effect = lower value 1 | locus YHR027C, strain rpn1, stronger effect = lower value 1.02 | locus YHR030C, strain SLT2, stronger effect = lower value 0.994 and 0.969 | locus YHR079C, strain IRE1 (second series), stronger effect = lower value 0.985 | locus YHR079C, strain IRE1, stronger effect = lower value 0.984 | locus YHR094C, strain hxt1, stronger effect = lower value 0.988 | locus YHR129C, strain ARP1, stronger effect = lower value 0.99 | locus YHR142W, strain chs7, stronger effect = lower value 0.984 | locus YHR200W, strain rpn10, stronger effect = lower value 0.996 | locus YIL066C, strain RNR3, stronger effect = lower value 0.973 | locus YIL073C, strain SPO22, stronger effect = lower value 0.979 | locus YIL125W, strain kgd1, stronger effect = lower value 0.995 | locus YIR030C, strain dcg1, stronger effect = lower value 0.99 | locus YJL092W, strain hpr5, stronger effect = lower value 1.01 | locus YJL095W, strain BCK1 (second series), stronger effect = lower value 1 | locus YJL095W, strain BCK1, stronger effect = lower value 0.969 and 0.948 | locus YJL115W, strain asf1, stronger effect = lower value 1.01 | locus YJL129C, strain trk1, stronger effect = lower value 1.02 | locus YJL134W, strain LCB3, stronger effect = lower value 0.993 | locus YJL154C, strain vps35, stronger effect = lower value 1.01 | locus YJL164C, strain tpk1, stronger effect = lower value 0.986 | locus YJL166W, strain qcr8, stronger effect = lower value 1.02 | locus YJL168C, strain set2, stronger effect = lower value 0.99 | locus YJL187C, strain SWE1 (second series), stronger effect = lower value 0.991 | locus YJR043C, strain POL32, stronger effect = lower value 0.979
